Giardia killer = kills Giardia lamblia. Giardia lamblia trophozoite viability. activity change, % at 7.66 µM, hits read low. 340,000 compounds, 0.15% hits. AID 540267; in the data active means activity change below about -80%; inconclusive means between about -30% and that limit;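 further: parasites exposed to compound for two days anaerobically before the ATP read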
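Luminescence from cellular ATP indicates surviving trophozoites (100 cells/well) following 48 hrs anaerobic compound treatment at 37 deg C; signal develops 15-30 min at room temperature.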
Sfp PPTase inh = inhibitors of Bacillus subtilis Sfp phosphopantetheinyl transferase. Q9F4F7. Biochemical Sfp PPTase activity, qHTS. Potency, µM, without a hit: largest response in the series, negative = inhibition, most hits filed as inhibitors. 310,000 compounds, 3.5% hits;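 further: the enzyme is Sfp with the accession as filed and its product quenches rhodamine fluorescence; potency means the concentration at half of the fitted maximal effect; 0% = enzyme reaction without inhibitor and -100% = no enzyme wells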
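Step 1, compound plus 15 nM Sfp-PPTase, 15 min, room temperature. Step 2, add rhodamine-CoA (5 uM) and BHQ-2-YbbR (12.5 uM). Step 3, read 525/598 nm fluorescence at 0 and 30 min.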
ELG1 DNA repair = inhibitors of ELG1-dependent DNA repair in HEK293T cells; HEK293T ELG1-luciferase reporter, luminescence, 16 h; DNA damage induced by 5-fluorouridine; Potency, µM (highest dose often 46.1 µM), without a hit: at the top dose activity change, negative = inhibition, most hits filed as inhibitors; 330,000 compounds, 2.3% hits; AID 504467; further: potency means the concentration at half of the fitted maximal effect; nearly all actives have a fitted effect of over 55% in size
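Overnight (16 hr) co-exposure of 2,000 cells/well to 5-fluorouridine and compound at 37 °C preceded detection. Luciferase was quantified via ONE-Glo luminescence; loss of signal denotes inhibition.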
Coupling enz = counter-screen for Giardia aldolase inhibitors: coupling enzyme system | coupling enzyme system counterscreen, AmpLite Red fluorescence | activity change, negative = inhibition, % at 58.2 µM, hits read low | 290,000 compounds, 0.67% hits | AID 2472; in the data active means activity change below about -30%
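First, compound is pin-transferred into glyceraldehyde-3-phosphate coupling-enzyme reagent at 57.5 uM final and held 10 min at RT. Next, substrate, coupling system and AmpLite Red are added. After 20 min RT, fluorescence (525/598 nm) is read.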
Active calls of the source: *; u = inconclusive; x = no result given. Sampled rows, rich in hits. Any-hit rate of the full collection: about 5.5%. Unless noted, the call rests on the fitted dose curve; in most records, active means well fitted curve in the direction sought with a large enough effect; inconclusive means small, poorly fitted or top-dose-only effect, or another doubt; inactive means no such curve, though single readings can be large; an effect the other way counts as inactive or inconclusive. Unless noted, on the % scale 0 is the no-effect control and ±100 the full control effect.

SMILES | Giardia killer | Sfp PPTase inh | ELG1 DNA repair | Coupling enz
O=C(O)c1ccc(NC(=S)NC(=O)c2ccc3ccccc3c2)cc1 | -29 | -2% | u | 14
CCOC(=O)c1cc(-c2ccccc2)sc1NC(=O)C(C)Sc1nnnn1C (stereo not given) | 3 | 2% | 18µM* | -5
CCOC(=O)c1c(NC(=O)c2c(C)noc2C)sc2c1CCCCC2 | 9 | 56µM* | 2% | x
O=C(Nc1ccc(F)c(Cl)c1)C1CCN(c2ncnc3c2nc2n3CCCCC2)CC1 | -19 | 14% | 7.3µM* | 2
COC(=O)CN1C(=S)N(c2ccc(Cl)cc2)C(=O)C1CC(=O)Nc1ccc(F)cc1 (stereo not given) | -26 | -7% | 3% | 1
N#Cc1ccc(OCC(O)CN2CCN(c3ncc(C(F)(F)F)cc3Cl)CC2)cc1 (stereo not given) | -6 | 5% | 5.8µM* | 0
COCC(=O)N1CCC2(CC1)CN(C(=O)Nc1ccc(OC)cc1)C2 | x | 14% | x | 3
NC(=S)N=Nc1c(O)[nH]c2cc(F)c(F)cc12 | -16 | 45µM* | 13% | 3
CCCCc1nc2c(c3c1C[C@H](C)OC3)CN(S(=O)(=O)c1ccc(C)cc1)CC2 | x | -10% | x | 0
Fc1ccc2[nH]c3c(N4CCN(c5ccccc5)CC4)ncnc3c2c1 | 4 | -3% | 7.3µM* | 4
NC1=NC(=O)/C(=C\c2ccc(-c3ccc(Cl)cc3)o2)S1 | u | 9% | 15% | 0
COc1ccc(C(=O)CC(=O)C(=O)Nc2cccc([N+](=O)[O-])c2C)cc1 | -11 | -4% | 2% | 1
CN(C)C1=NC(=O)/C(=C/c2ccc(-c3ccc(S(N)(=O)=O)cc3)o2)S1 | x | 35µM* | -2% | -7
CC(CN1CCCC1)C(=O)NN (stereo not given) | 4 | 1% | -5% | 1
c1ccc(Oc2nc(NC3CCCCC3)c3[nH]cnc3n2)cc1 | x | -16% | x | -7
O=C(C1CCC(CNS(=O)(=O)c2cccs2)CC1)N1CCN(c2ccc(F)cc2)CC1 (stereo not given) | -24 | 10% | 9.2µM* | -1
Cc1c(C(=O)O)oc2ccc(S(=O)(=O)NCc3ccccc3)cc12 | 6 | -10% | 9.2µM* | -1
Cc1ccc2c(c1)nnn2C1CCN(C(=O)C23CC4CC(CC(C4)C2)C3)CC1 | -3 | -2% | 23µM* | 1
COc1ccc(-n2c(C)c([N+](=O)[O-])c3ccc(O)c(CN4CCCCC4)c32)cc1 | -9 | -19% | 10µM* | 0
O=C(C[n+]1cc(-c2ccccc2)n2c1CCC2)Nc1nc(-c2ccccc2)cs1 | 0 | 56µM* | 21% | 9
Cc1c(Br)c(O)c(Br)c2sc(=O)oc12 | -24 | 2.8µM* | -16% | 5
Cc1csc(N2CCN(c3cc4nc(-c5ccncc5)[nH]c4cc3Cl)CC2)n1 | 12 | 79µM* | u | 0
Cc1cc(C)c(C)c(S(=O)(=O)N2CCN(C(=O)c3ccccn3)CC2)c1C | 1 | x | 7% | x
CC(C)CCNC(=O)C12CN(Cc3ccccc3)CC1C(c1ccc([N+](=O)[O-])cc1)=NO2 (stereo not given) | 12 | 14µM* | u | -9
COC(=O)CSC1=C(C#N)C(c2ccccc2F)CC(=O)N1 (stereo not given) | 9 | u | -15% | -23
SMILES | Giardia killer | Sfp PPTase inh | ELG1 DNA repair | Coupling enz
O=C(COC(=O)/C=C/c1cccc(C(F)(F)F)c1)NCc1cccs1 | -14 | x | 13% | x
O=C(NCCOc1ccccc1)C1CCC(=O)N(C2CCCCCC2)C1 (stereo not given) | 2 | 13% | -2% | 2
COC(=O)CN1C(=O)[C@H]2[C@@H](c3ccc(C)o3)N3C(=O)CN(Cc4ccccc4)C(=O)[C@@]3(C)[C@H]2C1=O | -23 | 45µM* | 14% | 6
Cc1cc(N2C(=O)C(O)=C(C(=O)c3ccco3)C2c2ccccc2F)no1 (stereo not given) | 15 | 1% | u | x
O=C(O)c1cc(Br)ccn1 | -5 | 35µM* | -7% | -8
Cc1ccc(NC(=S)N(CCCN2CCOCC2)Cc2cccs2)c(C)c1 | 7 | 25µM* | 12% | 2
CC1CCCN(C(=O)c2ccc3c(=O)n(C4CCCC4)c(=S)[nH]c3c2)C1 (stereo not given) | -10 | -20% | u | -3
Cn1c(Cc2cccs2)nnc1SCC(=O)N1CCCc2ccccc21 | 32 | 15% | u | 1
N#CCCn1c(=O)c(-c2ccc(F)cc2)nc2cnc(Oc3cccc(Cl)c3)nc21 | x | -2% | x | 2
COc1ccc(NC(=O)c2cn(-c3ccccc3)nc2-c2ccncc2)cc1 | -20 | -5% | u | 1
COc1ccccc1C(=O)NCCC(=O)Nc1nc2ccccc2[nH]1 | -9 | x | u | x
CCCC(=O)Nc1sc2c(c1C#N)CCCC2 | -7 | 13% | u | -1
COc1ccc(C(=O)N2CCC(C(=O)Nc3ccc(OC)c(OC)c3)CC2)cc1 | 16 | 89µM* | -19% | -3
CCn1c2ccccc2c2cc(NC(=O)C(C)OC(=O)c3ccc(NC(=O)CC#N)cc3)ccc21 (stereo not given) | -30 | x | -1% | x
COCCn1nnnc1SCC(=O)c1ccccc1 | 22 | 50µM* | u | -2
CN(Cc1ccccc1)C(=O)c1cccc(NC(=O)Cc2cccc(NC(=O)C3CCN(C(=O)c4ccccc4)CC3)c2)c1 | -11 | x | x | x
CCCCN(C)CC(O)Cn1cc(/C=C/C(=O)c2ccc(OCC)cc2)c2ccccc21 (stereo not given) | x | 45µM* | 11% | 1
CC(NC(=O)CCNC(=O)N1CCn2c1nc1ccccc12)c1ccccc1 (stereo not given) | -19 | 8% | 6% | 4
COc1ccc(-c2nn(-c3ccccc3)cc2/C=N/Nc2ccc3ccccc3n2)cc1OC | 5 | -1% | 12µM* | -5
O=C(CN1C(=O)/C(=C/c2ccco2)SC1=S)NC1CCS(=O)(=O)C1 (stereo not given) | -12 | 25µM* | -3% | -27
Oc1ccccc1C(Nc1nccs1)c1ccc2cccnc2c1O (stereo not given) | 8 | 23% | 3.7µM* | 0
Cc1ccc(NC(=S)NNC(=S)NC2CCCCC2)cc1 | 17 | 40µM* | -1% | 1
Cc1nc2ccccc2nc1SCC(=O)N1CCC(C)CC1 | -7 | 17% | -12% | 8
CCCc1cc(=O)oc2cc(C)cc(OCC(=O)N3CCC(C(=O)O)CC3)c12 | u | 2% | 1% | 3
O=C(COC(=O)c1c[nH]c2ccccc12)Nc1ccc(F)cc1 | 0 | x | 7% | x
SMILES | Giardia killer | Sfp PPTase inh | ELG1 DNA repair | Coupling enz
CCOC(=O)c1ccn(CSc2c(F)c(F)cc(F)c2F)n1 | -16 | x | 3% | x
O=c1c2ccccc2nc(COc2ccccc2)n1/N=C/c1ccc(O)cc1O | -6 | -2% | u | -2
O=C(COc1cccc2c1CCN(Cc1ccc(Br)cc1)C2=O)NCc1ccco1 | 1 | -13% | 18µM* | 1
Cc1cc(N2CCN(C)CC2)nc2ccc(NC(=S)N3CCCCC3)cc12 | 2 | -21% | 10% | -5
O=C(O)CSc1ccc(Oc2ccc(SCC(=O)O)cc2)cc1 | 16 | 12% | -11% | -1
COc1ccc(-c2cc3nnc(-c4ccccc4)nc3s2)cc1 | -6 | 40µM* | u | 4
